Screening results as filed in PubChem.
ATXN2 expr inh: reduces ATXN2 reporter expression in HEK-293 cells. HEK-293 ATXN2-luciferase reporter, luminescence, 24 h. Potency, µM (titrated, usually from 57 µM), inactives show at the highest dose activity change, negative = inhibition, actives largely listed as inhibitors. 360,000 tested, 0.72% active; note: % is set by controls: 0 for no effect and ±100 for the full control effect; nearly all actives have a fitted effect of over 55% in size
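ATXN2-luciferase reporter cells (luciferase flanked by upstream and downstream ATXN2 gene portions) were treated 24 h at 37 °C with compounds at up to 57 uM. SteadyGlo luminescence gave expression; GF-AFC fluorescence gave viability.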
HepG2 viability: HepG2 cytotoxicity, counter-screen for TGF-b inhibitors; HepG2 CAGA-GFP viability, ATP luminescence, 18 h; Potency, µM (highest dose often 46.1 µM), for the others: at the top dose activity change, negative = cytotoxicity, usual class: cytotoxic; 410,000 tested, 0.76% active
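HepG2 CAGA-GFP cells (1000/well, DMEM with 1% FBS) received compound, then TGF-beta at 500 pg/mL final, and were incubated 18 hours at 37 degrees C. Viability was read by CellTiter-Glo luminescence. Media-only wells were set as complete cell-killing and DMSO as no toxicity.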
RORgamma inh: blocks mouse ROR gamma transcriptional activity | P51450 | Drosophila S2 Gal4-RORgamma UAS-luciferase reporter, 20 h | Potency, µM (top dose mostly 53.6 µM), for the others: at the highest dose activity change, negative = inhibition, actives largely listed as inhibitors | 310,000 tested, 5.4% active | AID 2551; note: % is set by controls: 0 for no effect and ±100 for the full control effect; nearly all actives have a fitted effect of over 60% in size
Target sequence (P51450 whole entry, looked up, the tested form may be a part): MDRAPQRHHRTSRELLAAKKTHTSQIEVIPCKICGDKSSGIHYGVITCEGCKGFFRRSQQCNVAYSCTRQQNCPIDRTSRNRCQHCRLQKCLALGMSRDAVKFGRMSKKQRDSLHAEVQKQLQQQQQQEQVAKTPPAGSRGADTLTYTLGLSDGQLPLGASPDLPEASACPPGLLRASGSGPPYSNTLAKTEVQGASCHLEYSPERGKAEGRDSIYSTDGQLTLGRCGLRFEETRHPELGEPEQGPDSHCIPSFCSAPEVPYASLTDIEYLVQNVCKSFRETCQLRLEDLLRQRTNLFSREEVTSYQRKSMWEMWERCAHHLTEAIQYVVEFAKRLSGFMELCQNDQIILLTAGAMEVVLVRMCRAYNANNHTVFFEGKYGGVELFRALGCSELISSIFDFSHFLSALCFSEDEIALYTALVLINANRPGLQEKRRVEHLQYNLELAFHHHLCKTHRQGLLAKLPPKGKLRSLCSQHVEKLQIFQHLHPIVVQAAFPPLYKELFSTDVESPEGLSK
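Luminescence from a UAS-regulated Photinus luciferase reporter in stably transfected Drosophila Schneider cells is measured; decreased signal marks ROR gamma inhibition. Fusion expression is induced by 700 uM copper sulfate for 20 hr.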
TGFb SMAD3 inh: TGF-b pathway inhibition; Potency, µM (highest dose often 46.1 µM), without a hit: top-dose activity, negative = inhibition, hits mostly inhibitors; 410,000 tested, 1.2% active; HepG2 CAGA-GFP TGF-b/SMAD3 reporter, GFP fluorescence, 18 h; TGF-beta stimulated, 500 pg/mL final; note: % is set by controls: 0 for no effect and ±100 for the full control effect; nearly all actives have a fitted effect of over 65% in size
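First, reporter cells (HEPG2 CAGA-GFP) rested 2 h at 37 degrees C. Next, compounds were pinned in and TGF-beta added to 500 pg/mL final. After 18 h, GFP was imaged per cell and summed per well.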
Gal4-VP16 FLuc: counter-screen for ROR gamma inhibitors: Gal4-VP16 reporter; Drosophila S2 Gal4-VP16 UAS-luciferase, luminescence, 20 h; Potency, µM (highest dose often 53.6 µM), inactives show at the top dose activity, negative = inhibition, most hits filed as inhibitors; 310,000 tested, 3.5% active; AID 2546;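 note: Gal4-VP16 expression switched on by copper sulfate through the metallothionein promoter; % is set by controls: 0 for no effect and ±100 for the full control effect; nearly all actives have a fitted effect of over 50% in size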
S2 tox: cell viability loss in ATXN counter-screen | Potency, µM (series often up to 56.7 µM), usual class: cytotoxic | 400,000 tested, 0.49% active | S2 cells (HEK-293 line with an ATXN2-luciferase reporter) viability, CellTiter-Fluor protease fluorescence, 24 h; note: nearly all actives have a fitted effect of over 40% in size
An asterisk follows results filed as active; i = inactive; ? = inconclusive; · = not tested or not shown; [ ] = remark or other dose. Shown are actives, neighbours in structure and some others; about 6.1% of the full set was active somewhere. Calls come from the whole dose curve; as a rule, active = well fitted curve in the direction sought with a large enough effect; inconclusive = small, poorly fitted or top-dose-only effect, or another doubt; inactive = no such curve, though single readings can be large; an effect the other way counts as inactive or inconclusive. Potency is the fitted concentration of half-maximal effect.

SMILES | ATXN2 expr inh | HepG2 viability | RORgamma inh | TGFb SMAD3 inh | Gal4-VP16 FLuc | S2 tox
COc1ccc(C)cc1S(=O)(=O)Nc1ccc(F)c(Cl)c1 | 3.2% | -2.7% | ? | -21.0% | ? | i
CCCc1nc2ccccc2c(=O)n1/N=C/c1c(C)[nH]n(-c2ccc(C)cc2)c1=O | ? | -89.3% | 12.6µM* | ? | ? | i
Oc1cccc2ccc(/C=C/c3ccccc3Br)nc12 | -0.2% | -0.8% | 3.98µM* | 14.9% | 3.16µM* | i
CCCS(=O)(=O)NCc1c(C)ncc2c1CCN(C(=O)c1cccc(-c3ccccc3F)c1)C2 | · | · | · | · | · | i
CCc1ccc(CNC(=O)C2CCN(C(=O)c3ccc(-n4ccc5ccccc54)s3)CC2)cc1 | · | -28.8% | · | ? | · | ·
COc1ccccc1/C=C/c1nc2ccccc2n1C(C)C | 17.2% | -49.1% | · | ? | · | ?
Fc1ccc(Nc2nc(NCc3ccccc3)nc3ccsc23)cc1 | ? | 12.6µM* | · | ? | · | ?
Cn1c(/C(C#N)=C(\O)c2ccc([N+](=O)[O-])s2)nc2ccccc21 | 10.4% | -22.3% | -34.9% | 1.9% | -2.4% | i
Cc1ccc(NC(=O)CCl)c(C)c1 | ? | -14.4% | -20.3% | 14.9% | -10.2% | ?
CCN(CC)CCCn1c(=S)[nH]c2ccccc2c1=O | -6.0% | 8.1% | ? | 2.8% | -2.6% | i
Cc1nn(CCCC(=O)Nc2cc(Oc3ccc(F)cc3)cc([N+](=O)[O-])c2)c(C)c1[N+](=O)[O-] | -24.8% | 1.8% | ? | ? | 10µM* | i
Cc1ccc(-n2nc(C)c(NC(=O)CCl)c2C)cc1C | ? | -67.8% | ? | ? | -13.5% | ·
CCn1cc(C(=O)O)c(=O)c2cc(F)c(N3CCN(C(=S)NC(=O)c4ccc(F)cc4)CC3)cc21 | -2.8% | -21.1% | 2.51µM* | 2.0% | 3.98µM* | i
Cc1noc(C)c1CSc1nc2ccccc2nc1NS(=O)(=O)c1ccc(Cl)cc1 | -25.7% | -45.9% | ? | 7.94µM* | -20.5% | i
Nc1nc(N)nc(-c2cc(O)ccc2O)n1 | 9.2% | 4.6% | · | ? | · | i
COc1ccc(CNC(=O)c2sc3nc4n(c(=O)c3c2C)CCCCC4)cc1 | -14.5% | 0.6% | · | -7.2% | · | i
CN(Cc1ccccc1)S(=O)(=O)c1ccc(NC(=S)NC(=O)C(C)(C)C)cc1 | -11.9% | -23.7% | 12.6µM* | -19.7% | ? | ?
COc1ccc(C(=O)NC(=S)NCc2cccnc2)cc1Br | · | -15.8% | ? | -3.2% | ? | ?
Cc1nc(-c2ccc(F)cc2)sc1CCNC(=O)c1cccs1 | -32.2% | -28.9% | · | -19.7% | · | ?
CN(C)c1ccc(/C=C/c2c3c(nc4ccccc24)CCCC3)cc1 | · | 5.3% | · | 0.0% | · | ·
COc1cccc(/C=N/NC(=O)CCc2c(C)n[nH]c2C)c1O | -16.9% | -33.5% | 1.41µM* | ? | 3.16µM* | i
O=[N+]([O-])c1ccc(O)c(-c2cc(C(F)(F)F)nc(-c3ccccc3)n2)c1 | · | -42.3% | 1.12µM* | ? | 2.82µM* | ?
CCC(C)NC(=S)Nc1ccc(C(=O)OC)cc1 (stereo not given) | -9.1%[11.3 µM] | 9.3% | 7.08µM* | -17.8% | ? | i
O=C(Nc1nnc(N2CCCCCC2)s1)Nc1cc(F)ccc1F | 12.2% | -1.5% | · | -0.3% | · | i
CN(C)CCNc1ncnc2c1ncn2[C@H]1CN(Cc2ccc(-c3ccccc3)cc2)C[C@@H](CO)O1 | ? | -87.5% | · | 15.8µM* | · | ?
SMILES | ATXN2 expr inh | HepG2 viability | RORgamma inh | TGFb SMAD3 inh | Gal4-VP16 FLuc | S2 tox
COCCCNC(=O)C(=O)N/N=C/c1cc2c(cc1Br)OCO2 | 10.0% | 14.2% | 10.4% | -5.4% | -19.1% | i
CCCOc1ccc(-c2nonc2NC(=O)c2oc3ccc(C)cc3c2C)cc1OCCC | -6.0% | -4.9% | · | -0.4% | · | i
CCOc1ccc(NC(=O)CCN2C(=S)NC(C)(C)CC2C)cc1 (stereo not given) | -18.3% | -4.9% | ? | ? | ? | i
CC(C)CN(C)c1ccc(/C=C2\C=Cc3ccccc32)cc1 | · | -46.1% | · | -17.7% | · | ·
Cc1cc2nc(/N=C(\N)NC(=O)C(C)C)nc(C)c2cc1C | -24.0% | 0.5% | -33.0% | -23.5% | -1.5% | ?
Clc1ccc(Cn2c(-c3cccnc3Cl)nc3ccccc32)cc1 | ? | -6.4% | -8.0% | -10.4% | 10.7% | i
CC1=NN(C(=O)c2ccc(Cn3cc([N+](=O)[O-])cn3)cc2)C(O)(C(F)(F)F)C1 (stereo not given) | -23.6% | -37.8% | 10µM* | ? | 12.6µM* | ?
COc1cc(CCCN2C(=S)NC[C@@H]2CC2CCCCC2)cc(OC)c1OC | ? | -41.2% | 3.98µM* | -9.1% | ? | ?
Cc1ccc(NC(=O)CSc2nc(C)c(Cc3ccccc3)c(=O)[nH]2)cc1C | -16.9% | -21.1% | 33.8% | 8.91µM* | 6.2% | i
Cc1cc(C(=O)NNC(=S)NC(C)c2ccccc2)c2ccccc2n1 (stereo not given) | -7.1% | -23.3% | 5.01µM* | 0.5% | -26.7% | i
O=C(NC(=S)NCCOCc1ccc(Cl)cc1)c1cccnc1 | -6.1% | 10.1% | 11.2µM* | 11.6% | 17.8µM* | i
CC1(C)CC(=O)C2=C(C1)NC(Nc1nc3ccccc3o1)=NC2c1cccc(F)c1 (stereo not given) | · | -12.2% | · | 6.0% | · | ·
CCOC(=O)c1[nH]c(C)c(C(=O)NC(CC)Cc2ccccc2)c1C (stereo not given) | 0.9% | 0.5% | · | -5.9% | · | i
Cc1nnc(NC(=O)c2ccc(S(=O)(=O)N3CCCCC3C)cc2)o1 (stereo not given) | -22.4% | -32.9% | 1.12µM* | -12.1% | 1.12µM* | i
O=c1[nH]cnc2scc(-c3cccs3)c12 | -0.3% | 0.2% | 6.9% | -3.6% | -3.5% | i
COc1ccc(CNC(=O)C(=O)NCc2ccncc2)cc1 | -14.9% | 3.1% | 0.9% | 2.0% | 0.9% | i
Oc1c(C(Nc2nc3ccccc3s2)c2ccco2)ccc2cccnc12 (stereo not given) | ? | -53.6% | 2.51µM* | ? | 5.62µM* | ?
C/C(CC(=O)NC1CCCCC1)=N\NC(=O)c1ccc(Br)cc1 | 6.3% | 9.6% | 12.6µM* | 23.7% | 11.2µM* | i
CCCn1c2ccccc2c2cnn(CC(=O)NCC3CCN(Cc4ccccc4C)CC3)c(=O)c21 | -23.4% | -21.5% | · | ? | · | i
